# Sampled rows, rich in hits. Any-hit rate of the full collection: about 12%.
# CHOP inhibitor: inhibitors of CHOP induction in ER stress response. inhibition, % at 10 µM. hit rate 3.8% among 220,000. CHO-K1 CHOP-promoter luciferase, tunicamycin-induced, 15-18 h;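 active means compounds that reduced the stress-induced luciferase reporter signal by more than about 70% of percent inhibition, limit read from the data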
# Arbovirus inh: arbovirus infection inhibition; arbovirus infection cell-based antiviral screen; inhibition, % at 10 µM; hit rate 0.37% among 200,000; AID 1251; in the data active means inhibition above about 30%
# L major viab: reduces viability of Leishmania major promastigotes; resazurin fluorescence viability; inhibition, % at 10 µM; hit rate 9% among 200,000; AID 1063; in the data active means inhibition above about 50%;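 further: promastigotes grown with compound for 44 hours at 28 °C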
# WT yeast gro inh: growth inhibition of WT yeast, mitochondrial fusion screen. mitochondrial fusion phenotypic screen, WT strain. inhibition, % at 10 µM. hit rate 2.1% among 190,000. AID 1362; in the data active means inhibition above about 58%; tested in S. cerevisiae
# A number is an active result; i = inactive; nt = not tested or not shown.
SMILES,CHOP inhibitor,Arbovirus inh,L major viab,WT yeast gro inh
O=c1c2c(-c3ccccc3)csc2ncn1/N=C/c1c2ccccc2cc2ccccc12,i,i,99.9,i
CN1CCN(C(=S)c2cn(Cc3cccc(F)c3)c3ccccc23)CC1,i,i,i,i
O=C(O)c1ccc(N/N=C/c2ccc3c(c2)OCO3)cc1,93.5,i,i,i
c1ccc(CC2CCN(c3nnnn3-c3ccccc3)CC2)cc1,i,i,i,62
CCOC(=O)CCNC(=O)N1CCCC(CCC(=O)N(C)CCc2ccccn2)C1 (stereo not given),i,i,i,i
O=c1[nH]c2cc(S(=O)(=O)CCO)ccc2o1,i,nt,nt,nt
Cc1c(C(=O)Nc2ccc(-c3nnc4n3CCCCC4)cc2)oc2c1ccc1ccccc12,95,i,i,i
COC(=O)c1c(C(=O)OC)c(-c2ccc(Cl)cc2)n2c1CS(=O)(=O)C2,i,i,i,i
Cc1noc(C)c1C(=O)N1CCN(S(=O)(=O)c2cccc(Cl)c2Cl)CC1,i,nt,nt,nt
NC1=Nc2cccc3cccc1c23,i,i,52.2,i
CC1Cc2ccccc2N1C(=S)NC(=O)c1ccco1 (stereo not given),i,i,i,i
CC1CC(C)CN(C(=O)C(NS(=O)(=O)c2ccc(Br)s2)c2ccccc2)C1 (stereo not given),i,i,81,i
CCOC(=O)C1=C(O)/C(=C/c2ccc(OCC(=O)O)c(OCC)c2)SC1=Nc1ccc(C)cc1,i,i,i,i
CCOC(=O)C1=C(C)Nc2sc(C(=O)c3ccc(C)cc3)c(N)c2C1c1ccc(C(=O)OC)cc1 (stereo not given),i,i,81,i
Cc1cccc2sc(N(CCCN(C)C)C(=O)COc3ccc(Cl)cc3)nc12,i,i,i,90
C/C(=N\NC(=O)COc1ccc(C(C)(C)C)cc1)c1cc2ccccc2o1,73.8,i,i,i
O=C(CCCOc1ccc(Cl)cc1Cl)NCCCO,i,i,i,i
CC(=O)NNC(=S)Nc1cccc(F)c1,i,nt,nt,nt
COc1ccc(OC)c(NC(=O)C2=C(C)NC(=O)NC2c2cccs2)c1 (stereo not given),i,i,i,i
CC(C)CCC(C(=O)O)C(C)CC(=O)Nc1ccn(-c2ccccc2)n1 (stereo not given),i,nt,nt,nt
COCc1ccc(C(=O)NC(C)c2cnn(-c3ccccc3C)c2C)o1 (stereo not given),i,i,i,i
COc1ccc(NC(=S)N(CCc2c(C)[nH]c3ccc(C)cc23)Cc2cccs2)cc1,i,i,54,66
CCCCNC(=S)NNC(=O)c1ccco1,i,i,i,i
COc1ccc(C(=O)CCN2CCCCCC2)cc1,i,i,85,i
CCCc1cc(O)c2c(C)cc(=O)oc2c1,i,i,i,i
SMILES,CHOP inhibitor,Arbovirus inh,L major viab,WT yeast gro inh
C/C(=N\NC(=O)c1ccc(Cn2cc(Br)cn2)o1)c1cccc(NC(=O)C(C)C)c1,i,i,90,i
Cc1ccc(-c2cc(C(=O)NCc3ccc4c(c3)OCO4)[nH]n2)c(O)c1C,i,i,54,i
CCc1ccc(OCc2n[nH]c(=S)n2Cc2ccccc2)cc1,i,i,i,65
Cc1ccc(CN2CCC(c3cc(-c4cccs4)n[nH]3)CC2)cc1,i,i,94,i
Cc1ccc(S(=O)(=O)NCC2(c3ccccc3)CCOCC2)cc1,i,i,i,i
Cc1ccc(CNC(=O)CN(Cc2ccccc2)S(C)(=O)=O)cc1,i,i,i,i
COc1ccc(OCCN2CCN(C3CC(=O)N(CCC(C)C)C3=O)CC2)cc1 (stereo not given),i,i,91.9,i
CCOC(=O)CNC(c1ccccc1)c1cc(Br)ccc1NC(=O)CCN1CCOCC1 (stereo not given),i,i,98.2,i
COc1ccc2[nH]c(=O)c(CN(Cc3cccs3)C(=S)Nc3ccccc3)cc2c1,i,i,98.0,i
CCN(CC)c1ccc(NC(=O)c2cnccn2)cc1S(=O)(=O)Nc1ccc(OC)cc1,i,i,64,i
CCOc1ccccc1N/C=C/C(=O)C(C)(C)C,74,i,i,i
CCCc1nc2ccc(NC(=O)c3cccs3)cc2c(=O)n1Cc1ccccc1Cl,i,i,50,i
O=C(O)c1cc(-c2ccccc2)n(-c2ccc(Cl)cc2)n1,i,i,i,i
CCOC(=O)c1c(-c2ccccc2)oc2cc(CN(C)C)c(O)c(CN(C)C)c12,nt,nt,100,nt
O=C(/C=C/c1ccc(N2CCCCC2)c([N+](=O)[O-])c1)c1ccc(S(=O)(=O)N2CCCC2)cc1,i,i,100,i
C=CCn1c(=NC(=O)c2ccc(S(=O)(=O)N3CCc4ccccc4C3)cc2)sc2cc(S(N)(=O)=O)ccc21,77,i,i,i
COc1cccc(/C=C/C(=O)OCC(=O)NCc2ccco2)c1,i,i,i,i

# Source: PubChem (several laboratories)
